According to PubChem BioAssay AID1446 (The Scripps Research Institute Molecular Screening Center, 2008):
Hit rate of the full screen: of about 220,000 compounds, about 2,400 (1.1%) were called active.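 The calls were made as follows: active = inhibition above the campaign mean plus 3 SD over all tested compounds (cut at about 24% in these data); inactive = the rest.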 For the sample, actives were picked, then their nearest neighbours and some compounds at random.

Assay: reduced viability of JAK2V617F-dependent Ba/F3 cells, primary screen, JAK2V617F inhibitor project, cell-based, Ba/F3 EpoR-JAK2V617F, luminescence (AID 1446);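 also: cytokine-independent growth of Ba/F3 cells driven by EpoR plus mutant JAK2; 0% = DMSO-treated cells and 100% = JAK inhibitor I control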
Conditions: ATP luminescence, at 5.6 µM, hits give high values

Row | SMILES | inhibition
1 | CCOC(=O)C1C(c2ccc(OC)c(OC)c2)c2c([nH][nH]c2=O)CC1(C)O (configuration not stated) | -0.54% (inactive)
2 | COc1ccccc1-c1nc(C#N)c(N2CCC(C(N)=O)CC2)o1 | -2.39% (inactive)
3 | CCOC(=O)c1cnc(Nc2nc3ccccc3o2)nc1CSC(=S)N1CCCCC1 | -2.9% (inactive)
4 | Cc1cc(C(=O)CCl)c(C)n1CC1COc2ccccc2O1 (configuration not stated) | 2.03% (inactive)
5 | O=[N+]([O-])c1cc(C(F)(F)F)ccc1NN=C1CCCC1 | -0.95% (inactive)
6 | Cc1ccccc1NC(=O)CN1C(=O)N/C(=C\c2cccn2-c2cccc(C(=O)O)c2)C1=O | 0.8% (inactive)
7 | O=C(NNC(=O)c1csc(-c2cccnc2)n1)Nc1ccc(Cl)cc1 | -0.26% (inactive)
8 | CC(C)(C)c1cc(P(=O)(c2ccccc2)c2ccccc2)ccc1O | -0.07% (inactive)
9 | Cc1cc(Oc2ccccc2)nc(N2CCOCC2)n1 | 1.31% (inactive)
10 | O=C(Nc1ccccc1-c1ccccc1)c1cccs1 | 6.54% (inactive)
11 | CC(C)CCN1CCN(C/C=C/c2ccco2)CC1CCO (configuration not stated) | -3.77% (inactive)
12 | O=C(Nc1nc2ccc([N+](=O)[O-])cc2s1)c1ccncc1 | -1.41% (inactive)
13 | CN1/C(=C\C(=O)c2cccnc2Cl)C(C)(C)c2ccccc21 | 2.48% (inactive)
14 | CSCC(=O)N1CCCC(C(=O)c2cc(F)ccc2F)C1 (configuration not stated) | 67.6% (active)
15 | Cc1cc(C)nc(SCC(=O)N(C)C)n1 | -5.1% (inactive)
16 | O=C(CSc1nnc(SCc2ccc(F)cc2)s1)Nc1ccc(C(=O)O)cc1 | -3.83% (inactive)
17 | Cc1cc(N/N=C\c2ccc(Br)cc2)nc(-n2nc(C)cc2C)n1 | -1.35% (inactive)
18 | COc1ccc2nc(Nc3nc(-c4ccncc4)cs3)sc2c1 | 3.58% (inactive)
19 | CCCn1c(NC(=O)C23CC4CC(CC(O)(C4)C2)C3)nc2ccccc21 | 53% (active)
20 | COc1ccc(CCNC(=O)C(=O)NCC2CCNCC2)cc1OC | -3.6% (inactive)
21 | O=C(N/N=C\c1cc(Br)c(Br)o1)C1COc2ccccc2O1 (configuration not stated) | -4.95% (inactive)

Row | SMILES | inhibition
22 | Cc1cc(C)cc(OCC(=O)Nc2ccc(S(=O)(=O)Nc3ccccn3)cc2)c1 | -4.41% (inactive)
23 | COc1ccc(CCNS(=O)(=O)c2ccc(C(=O)NCc3ccco3)cc2)cc1OC | -0.49% (inactive)
24 | C=CCNc1scc(-c2ccccc2)[n+]1CC=C | -1.89% (inactive)
25 | CCOC(=O)c1ccccc1NS(=O)(=O)c1ccc(OC)cc1 | -0.82% (inactive)
26 | O=C1CC(c2c(F)cccc2Cl)C(n2cncn2)C(O)=C1C1NCCc2ccccc21 (configuration not stated) | -3.23% (inactive)
27 | COc1ccc(Nc2oc(-c3ccccc3Cl)nc2C#N)cc1 | 50.8% (active)
28 | CC(=O)c1ccc(Oc2cc(C)nc(-n3nc(C)cc3C)n2)cc1 | 64.7% (active)
29 | Oc1ccc(/C=N/Nc2ccc(C(F)(F)F)cn2)cc1O | 72% (active)
30 | CCOC(=O)C1=C(c2ccc(OC)cc2)C(=O)c2ccccc2C1=O | 46.9% (active)
31 | COc1ccc2c(c1OC)C(=O)OC2Nc1nc(-c2ccccc2)cs1 (configuration not stated) | 68.6% (active)
32 | COc1ccc2c(Cl)c(C(=O)NCc3ccco3)sc2c1 | -3.38% (inactive)
33 | O=C(O)CS/C(=C\c1ccc(F)cc1)c1nc2ccccc2s1 | -2.1% (inactive)
34 | COc1ccccc1Nc1nc(N)nc(CN(C)C2CCCCC2)n1 | -3.54% (inactive)
35 | COc1ccc(OCC(=O)NNC(=O)c2cccc(C)c2)cc1 | -0.28% (inactive)
36 | CC(C)NC(=S)N1CCN(S(C)(=O)=O)CC1 | -5.62% (inactive)
37 | COc1ccccc1NC1=NC(c2ccc(Cl)cc2)N=C(N)N1 (configuration not stated) | 84.9% (active)
38 | COc1ccc2c(c1OC)C(=O)OC2c1c(O)nc(SC)n(-c2ccccc2)c1=O (configuration not stated) | -4.02% (inactive)
39 | O=C(Cn1nc(CNc2ccc(Cl)cc2)[n+]2c1CCCCC2)c1ccc(Cl)cc1 | 1.65% (inactive)
40 | CC1CCCCN1S(=O)(=O)c1ccc(C(=O)Nc2nnc(-c3cccs3)o2)cc1 (configuration not stated) | 36.5% (active)
41 | Cc1ccc(CN(C)CC(=O)Nc2cccc([N+](=O)[O-])c2)o1 | -2.99% (inactive)
42 | COc1ccc(C(=O)NC(Cc2ccc(OC(=O)c3ccc(OC)cc3)cc2)C(=O)O)cc1 (configuration not stated) | -2.6% (inactive)

Row | SMILES | inhibition
43 | CC(C)[C@@H]1NC(=O)c2cc([N+](=O)[O-])cc(I)c2NCCC[C@@H](C(=O)NC(CC(=O)O)C(N)=O)NC(=O)[C@H](CO)NC1=O (some centres not stated) | 1.14% (inactive)
44 | O=S1(=O)CCC(NC(=S)SCc2ccccc2Br)C1 (configuration not stated) | -4.11% (inactive)
45 | O=C(Oc1ccccc1Cl)c1ccc(N2CCOCC2)c([N+](=O)[O-])c1 | 0.46% (inactive)
46 | O=C(c1cn(-c2ccccc2)nc1-c1cc2ccccc2oc1=O)N1CCOCC1 | -0.6% (inactive)
47 | Cc1ccc(N2C(=O)CN=C2Nc2nc(C)cc(C)n2)cc1 | -0.62% (inactive)
48 | O=C1/C(=C\c2ccsc2)NC(=S)N1c1ccccc1 | -2.32% (inactive)
49 | COc1cccc(C(=O)Nc2ccc(N3CCCC3)cc2)c1 | 59.5% (active)
50 | Cc1nc(Cl)c(C#N)c2c1CCCC2 | -4.53% (inactive)
51 | CCOC(=O)C1(S(=O)(=O)c2ccccc2)CCN(Cc2ccccc2)CC1 | 0.13% (inactive)
52 | Cn1c(SCC(=O)N/N=C/c2ccc(O)c(O)c2)nc2ccccc21 | 0.9% (inactive)
53 | CC1=NOC(=O)/C1=C\c1ccccc1 | -4.85% (inactive)
54 | Clc1ccc(C[n+]2cc(-c3ccccc3)n3c2CCC3)cc1 | 70.5% (active)
55 | Cc1ccc(NC(=O)C(=O)NCc2ccco2)c(C)c1 | -1.41% (inactive)
56 | Cc1ccc(CNC(=O)CCNC(=O)Cn2ccc3ccccc3c2=O)cc1 | 0.07% (inactive)
57 | COc1ccc(OC(C)C(=O)NCCc2nc3ccccc3[nH]2)cc1 (configuration not stated) | -2.24% (inactive)
58 | COc1ccc(-c2csc(Nc3ccc(O)cc3)n2)cc1 | 65.8% (active)
59 | Cc1ccc(Oc2ccc(N)cc2)cc1 | 0.92% (inactive)
60 | Cc1ccc2sc(NNC(=O)c3ccc4c(c3)OCCO4)nc2c1C | -3.73% (inactive)
61 | OCCN1CCN(C(=S)c2ccc(-c3ccccc3)cc2)CC1 | -5.03% (inactive)
62 | Cc1c(Cl)c([N+](=O)[O-])nn1CCCC(=O)NC(C)c1ccccc1 (configuration not stated) | 0.46% (inactive)
